aSyn 5UTR inh – 5' untranslated region of α-synuclein, MLPCN primary screen; alpha-synuclein 5'UTR reporter, inhibitor activity; inhibition, % (tested at 7.5 µM); 300,000 tested, 0.82% active; in the data active = inhibition above about 60%;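 also: H4 neuroglioblastoma cells stably carrying SNCA 5'UTR luciferase fusion; 0% = DMSO wells and 100% = positive control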
Gli-Sufu antag – blocks Gli-Sufu signaling in a luciferase reporter | AID 588413 | 340,000 tested, 0.74% active | inhibition, % at 5 µM | Sufu-KO-LIGHT fibroblasts, Gli luciferase reporter luminescence;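 active = inhibition above about 55%, limit read from the data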;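 also: 0% = DMSO-treated cells and 100% = wells with medium but no cells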
TAG inh – reduces triacylglycerol accumulation in H9c2 cells. Nile Red lipid (TAG) fluorescence; cells loaded with 200 µM oleic acid. inhibition, % at 12.5 µM. 230,000 tested, 0.66% active. AID 651582;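 active = pattern-corrected inhibition of lipid staining of at least 50% with the nuclear-stain viability signal not falling by more than 50%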;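 also: 0% = DMSO wells and 100% = triacsin C control wells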
Shn3 inh set2 – Schnurri-3 reporter inhibition in Clone20 osteoblasts | Clone20 osteoblast Shn3 3'UTR firefly luciferase, 24 h | inhibition, % at 12.5 µM | 360,000 tested, 0.52% active;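 active = mean inhibition of at least 75% with every replicate also reaching 75%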;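 also: 0% = median of neutral control wells and 100% = pilot-screen positive control compound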
697 NFkB inh – lowers PMA/ionomycin-induced NF-kB signal in 697 B cells; 697 B-cell NF-kB luciferase reporter, 16 h; inhibition, % at 4 µM; 330,000 tested, 0.33% active; in the data active = inhibition above about 35%
Jurkat NFkB inh – inhibitors of the PMA/ionomycin-induced NF-kB reporter in Jurkat cells | PMA/ionomycin-induced NF-kB luciferase reporter, luminescence | inhibition, % at 4 µM | 330,000 tested, 0.53% active; in the data active = inhibition above about 50%
TAG conf – triacylglycerol accumulation inhibition, confirmation. 990 tested, 71% active. shares compounds with TAG inh. H9c2 lipid accumulation, Nile Red fluorescence; cells loaded with 200 µM oleic acid. AID 651629. inhibition, % at 12.5 µM;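 active = mean inhibition across replicates of 40% or more; inactive = mean inhibition below 40%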;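 also: plate controls were DMSO only wells for no effect and Triacsin C treated wells for full effect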
Starred values were filed as active, the others as inactive; · = not tested or not shown. Most compounds without a hit are left out; they make up all but 2.3% or so of the library.

SMILES | aSyn 5UTR inh | Gli-Sufu antag | TAG inh | Shn3 inh set2 | 697 NFkB inh | Jurkat NFkB inh | TAG conf
COc1ccc(S(=O)(=O)N(C)C[C@@H]2OCCCC[C@H](C)Oc3ccc(NC(=O)Nc4ccc(C(F)(F)F)cc4)cc3C(=O)N([C@H](C)CO)C[C@H]2C)cc1 | · | · | 59.4* | 6.2 | · | · | 43.7*
COc1cccc(/C=C/C(=C2/C(=O)N(c3ccccc3)N=C2C)c2ccc(C)cc2)c1OC | 17.9 | -8.7 | 111.5* | 21.6 | 7.3 | -10.2 | 128.6*
Cc1ccc(OCC(=O)NNC(=O)C2CCN(c3ncnc4sc(C)c(C)c34)CC2)cc1 | 0.5 | -5.9 | -12.5 | 19.7 | 7.1 | 6.1 | ·
Fc1ccc2nc(Nc3nc4cc5c(cc4s3)OCO5)sc2c1 | -232.3 | -63.4 | · | -68.6 | -157.6 | -99.7 | ·
Cc1cc(C)cc(CC(=O)N2CCC2(C)C(=O)NS(=O)(=O)c2ccc(Cl)s2)c1 (stereo not drawn) | · | · | 74.9* | -3.0 | · | · | 3.7
Nn1c(Cc2cccc3ccccc23)nnc1SCn1nnc2ccccc2c1=O | 6.1 | -2.0 | · | 14.4 | 10.3 | -11.1 | ·
Cc1cc(SCC(=O)N/N=C/c2ccc(O)c(O)c2)nc2ccccc12 | 0.2 | 18.2 | 10.3 | 8.4 | -63.0 | 27.8 | ·
Cc1ccc(NC(=S)Nn2cnnc2)c(C)c1 | 12.1 | · | -6.1 | 11.0 | 20.7 | 4.6 | ·
O=C(CSc1nc(Nc2ccccc2)nc(N2CCOCC2)n1)N1CCCC1 | 23.7 | 13.1 | 71.3* | 17.4 | 32.0 | -20.5 | 40.9*
Fc1ccc(C2=CC(c3ccco3)n3nnnc3N2)cc1 (stereo not drawn) | -47.6 | -6.1 | 0.3 | · | -11.1 | 4.3 | ·
CC(=O)Nc1ccc(S(=O)(=O)Nc2ccc(S(=O)(=O)Nc3nc(C)cc(C)n3)cc2)cc1 | -31.3 | -1.8 | · | 5.6 | 4.3 | -9.3 | ·
CC(Sc1nc(NCc2ccccc2)nc(N2CCOCC2)n1)C(=O)Nc1ccccc1 (stereo not drawn) | 25.4 | 3.4 | 70.0* | 25.3 | -3.4 | 1.2 | 46.6*
CC(=O)Nc1ccc2nc(C3CC3)n(Cc3ccc(Cl)cc3)c(=O)c2c1 | -165.2 | -83.8 | 1.5 | -50.3 | -83.0 | -66.9 | ·
O=c1nc(N/N=C/C=C/c2ccccc2)cn[nH]1 | -60.8 | -34.9 | 63.9* | 7.6 | -53.5 | -50.0 | -7.0
CC(C)(C)c1cc(NCc2ccccn2)n2ncc(-c3ccc(Cl)cc3)c2n1 | 16.5 | -7.5 | 52.0* | 19.4 | -3.9 | 1.2 | 43.7*
O=C(CN1CCN(c2ccc([N+](=O)[O-])cc2)CC1)c1ccccc1 | 6.5 | 0.5 | · | 12.4 | -10.1 | 22.6 | ·
O=C(/C=C/c1ccccc1)Oc1cccc2cccnc12 | -14.9 | 1.9 | 50.5* | 27.2 | -2.2 | -16.5 | -4.6
COc1ccc(Oc2nc(-c3ccncc3)nc3ccccc23)cc1 | 17.8 | 0.7 | 21.1 | 21.1 | 0.8 | 22.2 | ·
NC(=O)N/N=C/c1c(Sc2nnnn2-c2ccccc2)nc2ccccn2c1=O | -32.7 | 16.7 | 52.4* | 3.8 | -44.1 | 22.7 | 63.9*
O=C(NCc1ccccc1Cl)c1cc([N+](=O)[O-])ccc1Cl | -23.4 | -7.3 | 3.7 | -17.1 | 22.7 | 1.1 | ·
CC(C)(C)c1ccc(C(=O)NNc2cc(N3CCCCC3)nc(N3CCCCC3)n2)cc1 | -22.6 | 12.2 | 59.8* | 56.3 | -5.0 | -13.0 | 35.9
CCC(C)(C)NC(=O)C(c1ccccc1F)N(Cc1ccco1)C(=O)c1csnn1 (stereo not drawn) | 8.8 | -5.5 | 53.2* | 6.5 | 9.9 | 11.7 | 19.4
CCOC(=O)c1ccc(NC(=O)c2nc[nH]c2C(=O)N2CCC(C)CC2)cc1 | -6.7 | 19.3 | 23.0 | -9.3 | 17.3 | 6.9 | ·
Cn1c(=O)c2cc(NC(=O)Cc3ccccc3F)ccc2n1-c1ccc(C(C)(C)C)cc1 | · | · | 21.7 | 20.0 | · | · | ·
CSc1nc(N(C)NC(=O)c2ccc(Cl)cc2)c2ccccc2n1 | 92.6* | 24.5 | 64.9* | 3.9 | -23.4 | 42.9 | 66.2*

Compound activity deposited in PubChem by several laboratories.
